Measurements published in PubChem BioAssay (NCI).
This is part of a sample that, as a whole, favours compounds with a hit. Of some 83,000 tested, about 20% had one in any assay.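 Activity criterion: percent growth below 10, measured after cells in 96-well plates were exposed to a single compound concentration for 48 hours.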 Values without a mark were called inactive. The source made the active and inactive calls.

Legend:
Test in all cases: NCI-60 one-dose screen, 48 h (100 = growth as untreated, 0 = no growth, -100 = all killed)
Conditions in all cases: 10 µM unless noted
RPMI-8226 leukemia = test system: RPMI-8226 leukemia
OVCAR-8 ovarian = test system: OVCAR-8 ovarian
OVCAR-5 ovarian = test system: OVCAR-5 ovarian
OVCAR-4 ovarian = test system: OVCAR-4 ovarian
SK-OV-3 ovarian = test system: SK-OV-3 ovarian
IGROV1 ovarian = test system: IGROV1 ovarian
OVCAR-3 ovarian = test system: OVCAR-3 ovarian
HS 578T breast = test system: HS 578T breast
NCI/ADR-RES ovarian = test system: NCI/ADR-RES ovarian
T-47D breast = test system: T-47D breast

Structure (SMILES) | growth (RPMI-8226 leukemia) | growth (OVCAR-8 ovarian) | growth (OVCAR-5 ovarian) [%] | growth (OVCAR-4 ovarian) | growth (SK-OV-3 ovarian) [%] | growth (IGROV1 ovarian) | growth (OVCAR-3 ovarian) | growth (HS 578T breast) | growth (NCI/ADR-RES ovarian) | growth (T-47D breast)
O=C(Nc1ccc(Cl)cc1)c1cc2c(cc1O)[nH]c1ccccc12 | -61.6% (active) | 8.57% (active) | 59.8 | 30.6% | 24.4 | 163% | 6.34% (active) | 52% | 0.0543% (active) | -1.88% (active)
O=C(C=C=Nc1ccccc1)C(=O)N=C=Cc1ccccc1 | -59.5% (active) | 60.8% | 75.5 | 50.6% | 107 | 51.5% | 13.5% | 94.8% | 65.5% | 17.7%
COc1cc(C2NC(c3ccc(Cl)cc3)C(C)C(=NC(=O)c3cnccn3)C2C)cc(OC)c1OC (stereo not given) | 79.4% | 103% | 94.5 | 93% | 108 | 91.6% | 107% | 109% | 101% | 88%
COc1ccc(C(=O)C(C)Br)cc1OC (stereo not given) | 85.5% | 88.3% | 84.7 | 84% | 115 | 76.5% | 61.5% | 95.2% | 96.1% | 82.6%
C=C(C)[C@@H]1C/C=C(/C=O)CC[C@@H]2O[C@@]2(C)CC/C=C(\C)CC1 | -7.67% (active) | 105% | 97.2 | 122% | 106 | 986% | 110% | 126% | 115% | 101%
O=C(NN(C(=O)c1ccccc1)c1cccs1)c1ccccc1 | 94.4% | 120% | 105 | 106% | 102 | 102% | 115% | 104% | 103% | 94.9%
COc1ccc2c(c1)C(=O)/C(=C/c1ccc([N+](=O)[O-])s1)O2 | -12% (active) | -5.24% (active) | 32.9 | -45% (active) | 74.6 | -58.3% (active) | -35.7% (active) | -6.61% (active) | 27.3% | -49.1% (active)
Cc1ccc(NC(=O)COC(=O)c2ccc(S(=O)(=O)N3CCCCCC3)cc2)cc1 | 97.6% | 98.8% | 84 | 105% | 79.4 | 101% | 106% | 113% | 105% | 5.22% (active)
NNC(=O)NO | 109% | 102% | 110 | 101% | 94.1 | 108% | 106% | 96.6% | 109% | 98.9%
CNc1ccc(CSc2ccc(Cl)cc2)cc1 | 35.8% | 103% | 90.2 | 85.6% | 107 | 81.9% | 109% | 123% | 97% | 80.3%
C/C(=C\CCc1ccsc1)CC/C=C(\C)CCCN1CCC(CO)CC1 | -31.1% (active) | 62.8% | 63.9 | 40.8% | 55.5 | 56.1% | 48.6% | 28.3% | 51% | 27.1%
COC(=O)CCC1=C(C)/C(=C/c2[nH]c(-c3ccc[nH]3)cc2OC)N=C1C | -57% (active) | 10% | 35 | 23.4% | 40 | 25.9% | -56.9% (active) | 1.28% (active) | 14.8% | -36% (active)
COc1ccc(C2=NNC(c3cc(Cc4ccc(O)c(C5CC(c6ccc(OC)cc6)=NN5)c4)ccc3O)C2)cc1 (stereo not given) | 26.9% | 28.8% | 112 | 58.3% | 93.9 | 35.5% | 68.6% | 43% | 33.7% | 50.3%
CSc1nc2c(c(=O)n1C)C(c1ccccc1)C1=C(N2)/C(=C/c2ccccc2)CCC1 (stereo not given) | 39.5% | 63.7% | 113 | 68.3% | 107 | 47.2% | 52.8% | 61% | 38.3% | 57%
O=C1C(Cl)=C(N=Nc2c(Cl)c(O)c3ccccc3c2O)C(=O)c2ccccc21 | 69.2% | 79.1% | 121 | 72.3% | 89.8 | 60.1% | 24.3% | 55.3% | 73.8% | 66.9%
O=C(c1ccccc1)c1ccco1 | 101% | 98.2% | 114 | 99.4% | 104 | 99.5% | 108% | 118% | 95.7% | 97%
CN(CCOc1ccc(CC2SC(=O)NC2=O)cc1)c1ccccn1 (stereo not given) | 104% | 91.9% | 95.2 | 110% | 106 | 97.9% | 110% | 100% | 101% | 102%
COc1ccc(-c2cc(Cc3cccs3)c(=O)n(Cn3ccc4ccccc43)n2)cc1 | 88% | 99.2% | 99.9 | 111% | 106 | 124% | 111% | 112% | 107% | 109%
COC(=O)CCC1=C(C)C(C)=N/C1=C\c1[nH]c(-c2ccc[nH]2)cc1OC | -61.8% (active) | 5.55% (active) | 22.7 | 11.8% | 16.2 | 18.4% | -34.5% (active) | -6.06% (active) | 6.26% (active) | 7.35% (active)
CN(C)c1cccc2c(S(=O)(=O)N[C@H]3CC[C@H]4[C@@H]5CCc6cc(O)ccc6[C@H]5CC[C@]34C)cccc12 | 7.82% (active) | 45.8% | 78.1 | 50.6% | 33.3 | 33.1% | 19.7% | 56.5% | 12.3% | 21.5%
